Values joined by “and” are separate entries in the source; they are usually repeats but may differ in a detail not shown here. Equal entries are not always repeated. Out of some 5,500 compounds screened, about 2,000 (36%) were called active. Not shown: some 18% with an inconclusive outcome. No stated cut-off is given here; in the data, active means normalized growth mostly below about 0.91 (no sharp cut-off); inconclusive means no clear call, values can overlap the other calls; inactive means mostly above about 0.92. This is one part of the list.
Assay: chemical genetic growth profiling, strain panel (AID 1159580);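 further: tested at 20 µM; growth read once vehicle control cultures reached saturation at 30 °C; 1 = growth at the plate median or of vehicle wells; lower values mean less growth of the strain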
Conditions: S. cerevisiae deletion strains, growth OD
[1] = locus YAL040C, strain CLN3, hits give low values
[2] = locus YCL061C, strain MRC1 (second series), hits give low values
[3] = locus YER002W, strain NOP16, hits give low values
[4] = locus YJR075W, strain HOC1, hits give low values
[5] = locus YMR263W, strain SAP30, hits give low values
[6] = locus YNL153C, strain GIM3, hits give low values
[7] = locus YNL175C, strain NOP13, hits give low values
[8] = locus YNL197C, strain WHI3, hits give low values
[9] = locus YNL224C, strain SQS1, hits give low values
[10] = locus YOR083W, strain WHI5 (second series), hits give low values
[11] = locus YPL241C, strain CIN2, hits give low values

Measured: normalized growth

N[C@@H](CC(=O)O)C(=O)O
inactive: locus YAL013W, strain DEP1, hits give low values 1.01 | [1] 1.09 | [2] 1.01 | [3] 1.01 | [4] 1.01 | [5] 1 | [6] 1.02 | [7] 1 | [8] 1 | [9] 0.996 | [10] 0.955 | [11] 1.01

O=c1[nH]cnc2[nH]ncc12
inactive: locus YAL021C, strain ccr4, hits give low values 1.01 | locus YAL026C, strain drs2, hits give low values 1 | locus YAL030W, strain snc1, hits give low values 0.985 | [1] 1.01 | locus YBL061C, strain skt5, hits give low values 1 | locus YBR009C, strain hhf1, hits give low values 1 | locus YBR021W, strain FUR4, hits give low values 1.01 | locus YBR023C, strain chs3, hits give low values 1 | locus YBR171W, strain sec66, hits give low values 1.01 | locus YBR229C, strain ROT2, hits give low values 1.01 | locus YBR231C, strain swc5, hits give low values 1.02 | locus YBR279W, strain paf1, hits give low values 1 | locus YCL011C, strain gbp2, hits give low values 1.01 | locus YCL016C, strain dcc1, hits give low values 1.01 | locus YCL029C, strain bik1, hits give low values 1.02 | [2] 0.996 | locus YCL069W, strain vba3, hits give low values 1.01 | locus YCR088W, strain abp1, hits give low values 0.993 | locus YDL005C, strain med2, hits give low values 0.998 | locus YDL035C, strain GPR1, hits give low values 0.997 | locus YDL040C, strain nat1, hits give low values 0.988 | locus YDL074C, strain BRE1, hits give low values 0.996 | locus YDL101C, strain DUN1, hits give low values 1.01 | locus YDL134C, strain PPH21, hits give low values 0.993 | locus YDL185W, strain tfp1, hits give low values 1.02 | locus YDL192W, strain arf1, hits give low values 1.01 | locus YDR001C, strain nth1, hits give low values 0.992 | locus YDR069C, strain doa4, hits give low values 1.04 | locus YDR101C, strain arx1, hits give low values 1 | locus YDR137W, strain rgp1, hits give low values 0.993 | locus YDR159W, strain sac3, hits give low values 1.02 | locus YDR162C, strain NBP2, hits give low values 1.01 | locus YDR195W, strain ref2 0.958 | locus YDR297W, strain sur2, hits give low values 1 | locus YDR318W, strain mcm21, hits give low values 1.01 | locus YDR334W, strain swr1, hits give low values 1.03 | locus YDR335W, strain msn5, hits give low values 1.01 | locus YDR388W, hits give low values 1.02 | locus YDR392W, strain spt3, hits give low values 0.966 | locus YDR502C, strain sam2, hits give low values 1.01 | locus YEL003W, strain gim4, hits give low values 1.01 | locus YEL037C, strain rad23, hits give low values 1.01 | locus YEL061C, strain CIN8 (second series), hits give low values 1.02 | locus YEL061C, strain CIN8, hits give low values 1 | [3] 1 | locus YER015W, strain faa2, hits give low values 1.01 | locus YER016W, strain bim1, hits give low values 0.97 | locus YER110C, hits give low values 1.03 | locus YER111C, strain swi4, hits give low values 1 | locus YER155C, strain BEM2 (second series), hits give low values 1.01 | locus YER155C, strain BEM2, hits give low values 1.01 | locus YER167W, strain BCK2, hits give low values 0.999 | locus YFR010W, strain ubp6, hits give low values 1.01 | locus YGL078C, strain dbp3, hits give low values 1.01 | locus YGL086W, strain mad1, hits give low values 1 | locus YGL167C, strain pmr1, hits give low values 1.01 | locus YGL173C, strain kem1, hits give low values 0.998 | locus YGL227W, strain vid30, hits give low values 1.01 | locus YGL240W, strain doc1, hits give low values 1.04 | locus YGL248W, strain PDE1, hits give low values 1.01 | locus YGL253W, strain hxk2, hits give low values 0.995 | locus YGR135W, strain pre9, hits give low values 1.01 | locus YGR252W, strain gcn5, hits give low values 0.989 | locus YHR013C, strain ard1, hits give low values 0.968 | locus YHR027C, strain rpn1, hits give low values 1 | locus YHR030C, strain SLT2, hits give low values 1.01 and 0.983 | locus YHR079C, strain IRE1 (second series), hits give low values 1.02 | locus YHR079C, strain IRE1, hits give low values 1.04 | locus YHR094C, strain hxt1, hits give low values 1.03 | locus YHR129C, strain ARP1, hits give low values 1 | locus YHR142W, strain chs7, hits give low values 0.998 | locus YHR200W, strain rpn10, hits give low values 1.03 | locus YIL066C, strain RNR3, hits give low values 1.01 | locus YIL073C, strain SPO22, hits give low values 1.04 | locus YIL125W, strain kgd1, hits give low values 1.02 | locus YIR030C, strain dcg1, hits give low values 1.01 | locus YJL092W, strain hpr5, hits give low values 1.01 | locus YJL095W, strain BCK1 (second series), hits give low values 1.01 | locus YJL095W, strain BCK1, hits give low values 1.02 and 1.03 | locus YJL115W, strain asf1, hits give low values 1.02 | locus YJL129C, strain trk1, hits give low values 1.01 | locus YJL134W, strain LCB3, hits give low values 0.999 | locus YJL154C, strain vps35, hits give low values 1.01 | locus YJL164C, strain tpk1, hits give low values 0.981 | locus YJL166W, strain qcr8, hits give low values 1.02 | locus YJL168C, strain set2, hits give low values 1.02 | locus YJL187C, strain SWE1 (second series), hits give low values 1.02 | locus YJL187C, strain SWE1, hits give low values 1.01 | locus YJR043C, strain POL32, hits give low values 0.988 | locus YJR066W, strain TOR1, hits give low values 0.974 | [4] 1.01 | locus YKL009W, strain mrt4, hits give low values 1.02 | locus YKL068W, hits give low values 1.01 | locus YKL085W, strain MDH1 (second series), hits give low values 1 | locus YKL085W, strain MDH1, hits give low values 1 | locus YKL160W, strain elf1, hits give low values 1 | locus YKR001C, strain vps1, hits give low values 1.01 | locus YKR026C, strain gcn3, hits give low values 1.06 | locus YKR091W, strain srl3, hits give low values 0.999 | locus YLL001W, strain dnm1, hits give low values 1.01 | locus YLL026W, hits give low values 1 | locus YLL041C, strain sdh2, hits give low values 0.987 | locus YLR027C, strain aat2, hits give low values 1.01 | locus YLR039C, strain RIC1, hits give low values 1 | locus YLR058C, strain SHM2, hits give low values 1.01 | locus YLR102C, strain apc9, hits give low values 1.02 | locus YLR113W, strain HOG1, hits give low values 1.02 | locus YLR221C, strain rsa3, hits give low values 1.01 | locus YLR258W, strain gsy2, hits give low values 1 | locus YLR262C, strain YPT6 (second series), hits give low values 1 | locus YLR262C, strain YPT6, hits give low values 1.04 | locus YLR268W, strain sec22, hits give low values 1.02 | locus YLR320W, strain mms22, hits give low values 0.992 | locus YLR330W, strain CHS5, hits give low values 1 | locus YLR342W, strain FKS1 (second series), hits give low values 0.982 | locus YLR342W, strain FKS1, hits give low values 1.02 | locus YLR357W, strain rsc2, hits give low values 0.998 | locus YLR370C, strain arc18, hits give low values 1.01 | locus YLR371W, strain rom2, hits give low values 1.01 | locus YLR384C, strain iki3, hits give low values 1 | locus YLR418C, strain cdc73, hits give low values 1.01 | locus YML016C, strain PPZ1, hits give low values 1.01 | locus YML032C, strain rad52, hits give low values 1.01 | locus YML120C, strain ndi1, hits give low values 1.02 | locus YML124C, strain tub3, hits give low values 1.02 | locus YMR058W, strain fet3, hits give low values 1.02 | locus YMR078C, strain ctf18, hits give low values 1.02 | locus YMR125W, strain sto1, hits give low values 0.998 | locus YMR129W, hits give low values 1.01 | locus YMR205C, strain PFK2, hits give low values 0.998 | locus YMR223W, strain ubp8, hits give low values 1.01 | locus YMR231W, strain pep5, hits give low values 1 | [5] 0.997 | locus YMR307W, strain GAS1, hits give low values 1.02 and 1.01 | locus YNL067W, strain RPL9B, hits give low values 1.02 | locus YNL071W, strain lat1, hits give low values 1.02 | [6] 1.03 | [7] 1.01 | locus YNL183C, strain NPR1, hits give low values 0.977 | [8] 1.01 | locus YNL209W, strain ssb2, hits give low values 0.998 | [9] 0.994 | locus YNL233W, strain BNI4, hits give low values 1.01 | locus YNL248C, strain rpa49, hits give low values 1.04 | locus YNL250W, strain rad50, hits give low values 1.01 | locus YNL271C, strain bni1, hits give low values 1.02 | locus YNL298W, strain CLA4, hits give low values 1.01 | locus YNL307C, strain MCK1, hits give low values 1.03 | locus YNL322C, strain KRE1 (second series), hits give low values 0.993 | locus YNL322C, strain KRE1, hits give low values 1.01 | locus YNR049C, strain mso1, hits give low values 1.02 | locus YNR052C, strain pop2, hits give low values 1.02 | locus YOL006C, strain TOP1, hits give low values 1.05 | locus YOL012C, strain htz1 0.934 | locus YOL147C, strain pex11, hits give low values 1.01 | locus YOR001W, strain rrp6, hits give low values 1.05 | locus YOR061W, strain CKA2, hits give low values 1.01 | locus YOR069W, strain VPS5, hits give low values 1 | locus YOR070C, strain gyp1, hits give low values 0.996 | locus YOR080W, strain dia2, hits give low values 1.02 | [10] 1.04 | locus YOR083W, strain WHI5, hits give low values 1.05 | locus YOR106W, strain vam3, hits give low values 1.03 | locus YOR136W, strain idh2, hits give low values 1.02 | locus YOR144C, strain elg1, hits give low values 1.01 | locus YOR184W, strain ser1, hits give low values 1.01 | locus YOR231W, strain MKK1, hits give low values 1.03 | locus YOR265W, strain rbl2, hits give low values 1.01 | locus YOR270C, strain vph1, hits give low values 1.08 | locus YOR290C, strain snf2, hits give low values 0.993 | locus YOR316C, strain cot1, hits give low values 1.01 | locus YPL051W, strain arl3, hits give low values 1.01 | locus YPL078C, strain atp4, hits give low values 1.03 | locus YPL106C, strain sse1, hits give low values 1.01 | locus YPL240C, strain hsp82, hits give low values 1 | [11] 1 | locus YPL256C, strain CLN2, hits give low values 1 | locus YPR119W, strain clb2, hits give low values 1.02 | locus YPR141C, strain kar3, hits give low values 1.03 | locus YPR163C, strain tif3, hits give low values 1.03 | locus YPR167C, strain met16, hits give low values 1.02 | strain wtn01, hits give low values 1

— PubChem BioAssay AID1159580 (chemical genetic matrix, 2015)
